# High-throughput results: PubChem BioAssay, National Center for Advancing Translational Sciences (NCATS)
# Sampled rows, rich in hits. Any-hit rate of the full collection: about 1.2%.
# BRCA1 expr up: BRCA1 expression activation. MCF7-BRCA1-FFLuc reporter, luminescence, 48 h; response scale: scaled: vehicle 0%, 10 µM genistein 100%. Potency, µM (top dose mostly 46.1 µM), for inactives: at the top dose activation, usual class: activators. actives 1.1% (n = 380,000). AID 624202; further: nearly all actives have a fitted effect of over 80% in size
#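 Using MCF7 cells harboring a BRCA1 firefly luciferase reporter, plated 2 h before compound pinning, the screen measured luminescence after 48 h incubation. Responses were normalized to DMSO and 10 microM genistein, then fitted for concentration-effect.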
# B2AR arrestin: agonists driving beta-arrestin recruitment to human beta2-adrenergic receptor; Potency, µM (doses to about 46.1 µM), for inactives: at the top dose activation, hits mostly activators; beta-arrestin recruitment to beta2AR, cell-based reporter; AID 492947; P07550; actives 0.02% (n = 330,000);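 further: 0% = DMSO controls and full agonism = EC100 isoproterenol or metaproterenol; nearly all actives have a fitted effect of over 65% in size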
# Target sequence (P07550 whole entry, looked up): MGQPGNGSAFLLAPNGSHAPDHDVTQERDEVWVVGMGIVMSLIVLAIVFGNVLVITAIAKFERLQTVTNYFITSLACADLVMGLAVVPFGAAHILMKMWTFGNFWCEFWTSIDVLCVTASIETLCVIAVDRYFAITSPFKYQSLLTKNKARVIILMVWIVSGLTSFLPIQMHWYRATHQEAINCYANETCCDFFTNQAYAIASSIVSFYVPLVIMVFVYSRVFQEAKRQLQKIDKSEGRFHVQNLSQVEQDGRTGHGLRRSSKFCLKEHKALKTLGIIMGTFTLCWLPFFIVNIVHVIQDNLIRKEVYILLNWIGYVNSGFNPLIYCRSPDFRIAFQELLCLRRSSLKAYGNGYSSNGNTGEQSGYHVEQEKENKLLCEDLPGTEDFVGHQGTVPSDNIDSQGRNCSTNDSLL
# ERG-DNA inh: ERG Ets/DNA interaction inhibition; P11308; Potency, µM (doses to about 76.9 µM), without a hit: at the highest dose FP activity, negative = inhibition, most hits filed as inhibitors; fluorescence polarization, His-ERG Ets domain / labelled DNA; actives 0.028% (n = 370,000); AID 624246; active means well fitted inhibition curve with a large enough effect in the polarisation, with a control signal flat; inconclusive means small, poorly fitted or top-dose-only effect, or effect the other way, or a change in a side signal; inactive means no such curve, though single readings can be large or run the other way; the % refers to the polarisation;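 further: polarization taken with two DNA probes labelled with fluorescein and Texas red; % of control where 0% means no effect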
#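 His-tagged ERG Ets domain (1 uM in the protein solution; 300mM KCl, 50mM Tris-HCl, 1mM EDTA, 1mM DTT, pH 7.5) received compound, then a probe mix of 5 nM fluorescein-DNA and 100nM Texas-615-DNA. Fluorescence polarization was read for both dyes.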
# Mito fusion yeast: inhibitors of mitochondrial division or activators of mitochondrial fusion. S. cerevisiae fusion-defective mutant growth rescue, CellTiterGlo 48 h. Potency, µM (highest dose often 46.1 µM), for inactives: at the top dose growth rescue (activation), usual class: activators. actives 0.23% (n = 320,000); further: % of control where 0% means no effect; nearly all actives have a fitted effect of over 45% in size
#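 Luminescent cell viability in 1536-well qHTS format served as the measure of rescued growth in ts fusion-mutant S. cerevisiae cultured on non-fermentable YPEG for 48 hours at 37C.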
# Numbers without * were called inactive; ? = inconclusive; nt = not tested or not shown; ! = repeats disagree. Unless noted, the call rests on the fitted dose curve; in most records, active means well fitted curve in the direction sought with a large enough effect; inconclusive means small, poorly fitted or top-dose-only effect, or another doubt; inactive means no such curve, though single readings can be large; an effect the other way counts as inactive or inconclusive. Potency means the concentration at half of the fitted maximal effect.
SMILES,BRCA1 expr up,B2AR arrestin,ERG-DNA inh,Mito fusion yeast
CN1CC[C@]2(c3cccc(O)c3)Cc3nc4ccccc4cc3C[C@H]2C1,nt,11µM*,nt,-4%
CP(=O)(O)C1=CCNCC1,nt,nt,nt,-2%
CC(C)c1ccc(NC(=O)Cn2c(=O)oc3ccccc32)cc1,28%,0%,-4%,-48%
CCCn1c(C)c(C(=O)c2ccc3ccccc3c2)c2ccccc21,nt,nt,nt,13µM*
O=[N+]([O-])c1ccc(N2CCCCCC2)c2nonc12,3%,-1%,?,-5%
CN(C)c1ccc(N=O)cc1,0%,nt,nt,nt
O=C(CN1CCOCC1)c1cccc([N+](=O)[O-])c1,7%,nt,nt,nt
CC(C)(C)C(=O)c1cn(CC(=O)NCc2ccco2)c2ccccc12,5.6µM*,-1%,7%,-2%
Cn1cc([N+](=O)[O-])c(C(=O)Nc2ccc3c(C(F)(F)F)cc(=O)oc3c2)n1,-11%,0%,1%,-3%
[O-]/[N+](=C/c1cccnc1)c1ccc(Br)cc1,11µM*,-1%,-5%,-1%
CC1(C)N([O])C(c2ccc(C(=O)O)cc2)=[N+]([O-])C1(C)C,7%,nt,nt,nt
Fc1ccc([C@@H]2CCNC[C@H]2COc2ccc3c(c2)OCO3)cc1,-78%,-1%,6%,-81%
C=C(COC(=O)CCC(=O)O)CC1CC(O)[C@]2(C)OC3CC4OC5C[C@]6(C)O[C@]7(C)CCC8OC9C[C@]%10(C)OC%11C(C)=CC(=O)OC%11CC%10OC9C[C@@H](C)C8OC7CC6O[C@]5(C)C/C=C\C4OC3CC2O1 (some centres not stated),-6%,0%,-5%,16µM*
C=C[C@@H]1C[C@@]1(C)[C@@H](NP(=O)(c1ccccc1)c1ccccc1)c1ccccc1,-23%,-3%,3%,18µM*
Nc1ccc(CCN2CCCC2)cc1,0%,0%,-2%,1%
CN(C)c1ccc(NC(=O)Oc2ccccc2)cc1,-18%,?,2%,-4%
Cc1ccc(-c2ccc(=O)n(CCC(=O)N3CCC4(CC3)OCCO4)n2)cc1,11µM*,0%,6%,0%
c1ccc(CCCN2CCN(CCOC(c3ccccc3)c3ccccc3)CC2)cc1,-10%,nt,-18%,7.3µM*
Cc1ccc(NC(=O)c2ncn(CC(=O)NCc3ccc4c(c3)OCO4)n2)cc1C,11µM*,6%,9%,nt
CC1=Nc2cc(C(=O)N3CCC4(CC3)OCCO4)ccc2Sc2ccc(Cl)cc21,-21%,0%,15%,16µM*
Nc1ccc(CCN2CCN(c3cccc(C(F)(F)F)c3)CC2)cc1,8%,nt,1%,9.2µM*
OC(Cn1cncn1)(Cn1cncn1)c1ccc(F)cc1F,-8%,nt,?,nt
c1ccc2sc(C3(N4CCCCC4)CCCCC3)cc2c1,nt,nt,nt,11%
Cc1nc2ccc(P(=O)(O)O)cc2s1,nt,0%,nt,-2%
CC1=CC(=O)OC2CC3OC4C[C@@H](C)C5OC6CC7O[C@]8(C)C/C=C\C9OC%10CC%11OC(CC(C)CO)CC(O)[C@]%11(C)OC%10CC9OC8C[C@]7(C)O[C@]6(C)CCC5OC4C[C@]3(C)OC12 (some centres not stated),4%,0%,-1%,-2%
SMILES,BRCA1 expr up,B2AR arrestin,ERG-DNA inh,Mito fusion yeast
CN(CC(=O)N1CCc2ccccc21)S(=O)(=O)c1cccs1,4µM*,0%,-12%,3%
O=C(CNC(=O)c1ccc(Br)cc1)Nc1ccc(Br)cc1C(=O)c1ccccc1,-58%,-1%,2%,18µM*
CC(C)C(=O)Nc1ccc([N+](=O)[O-])c(C(F)(F)F)c1,0%,0%,-18%,15µM*!
Clc1ccc(Cn2ccnc2)cn1,2%,-1%,-13%,-4%
CCn1c(C)c(C(=O)O)c2cc(OC)ccc21,-23%,0%,3%,1%
O=c1[nH]c2ccccc2c(=O)n1-c1cccc(Cl)c1,46%,0%,-7%,6%
c1ccc(CN2CCc3nc4ccccc4cc3C2)cc1,10µM*,-1%,4%,14%
O=[N+]([O-])c1ccc(NCc2ccccc2)c2nonc12,2%,0%,6.3µM*,-7%
CCOC(=O)c1sc(=NC(=O)c2ccc(C)c(C)c2)n(C)c1C,3.2µM*,0%,-8%,0%
O=C(CCl)c1ccc(O)c(O)c1,73%,nt,nt,nt
COC(=O)C1=C(c2ccc(OCc3ccccc3)cc2)C[C@@H]2CC[C@H]1N2C(=O)NCc1ccc(OC)c(OC)c1,-58%,18µM*,1%,22%
Clc1ccc(CCC(Cn2ccnc2)Sc2c(Cl)cccc2Cl)cc1 (configuration not stated),-15%,0%,-1%,0.56µM*
Clc1ccc(C(Cn2ccnc2)OCc2csc3c(Cl)cccc23)c(Cl)c1 (configuration not stated),-39%,-1%,-6%,3.5µM*
O=C(CNC(=O)OCc1ccccc1)Nc1ccc(Br)cc1C(=O)c1ccccc1Cl,-72%,-1%,-2%,0%
CCCCn1c(NC(=O)c2ccc(Br)o2)c(C(=O)OCC)c2nc3ccccc3nc21,-13%,0%,5%,8.9µM*
N[C@@H](Cn1ccc(=O)[nH]c1=O)C(=O)O,nt,nt,nt,-41%
CC(=O)O[C@H]1CC[C@@]2(C)C(=CC[C@@H]3[C@@H]2CC[C@]2(C)C(=O)CC[C@@H]32)C1,2%,0%,-19%,14µM*
CC(C)=CCOc1c2occc2cc2ccc(=O)oc12,-12%,-1%,-5%,16µM*!
Clc1ccc2c(c1)C(c1ccccc1Cl)=NCc1nnc(N3CCN(CCOc4ccccc4)CC3)n1-2,-45%,?,9%,13µM*
Clc1ccc2c(c1)C(c1ccccc1Cl)=NCc1nnc(N3CCN(CCSc4ccccc4)CC3)n1-2,-96%,0%,21%,8%
C=C1C=C(C(F)F)n2ncc(C(=O)NCc3ccccc3F)c2N1,-9%,nt,nt,nt
COc1ccc(OCC(=O)N2CCN(Cc3cccc(OC)c3OC)CC2)cc1,nt,nt,16%,nt
Cc1ccc(-n2c(=O)[nH]c3ccccc3c2=O)cc1[N+](=O)[O-],11µM*,nt,nt,nt
CCOP(=O)(OCC)/C(C#N)=C/c1ccc(-c2ccc(F)cc2F)o1,-3%,0%,2%,?
Cc1nc2ccc(NC(=O)c3ccc(Cl)s3)cc2s1,3.5µM*,-1%,9%,-1%
SMILES,BRCA1 expr up,B2AR arrestin,ERG-DNA inh,Mito fusion yeast
O=C1NC(=S)NC(=O)C1=Cc1ccc(OCc2ccccc2)cc1,13µM*,nt,1%,nt
N[C@@H](Cn1ccc(=O)c(O)c1)C(=O)O,nt,nt,nt,-13%
CN1CC[C@@]23CCCC[C@@H]2[C@@H]1Cc1ccc(O)cc13,0%,0%,9%,-2%
COC(=O)C1=C(c2ccccc2OCc2ccccc2)C[C@@H]2CC[C@H]1N2C(=O)NCCc1ccc(F)cc1,-35%,1%,-1%,8.9µM*
CN(C(=O)c1cccc(N2C(=O)C3C4C=CC(C4)C3C2=O)c1)C1CCCCC1 (configuration not stated),2%,0%,?,-6%
Cc1ccc(NC(=O)OC(C)CNC(=O)Oc2cccc(C)c2)cc1 (configuration not stated),11µM*,0%,-1%,4%
